Laboratory results published in paper PMC4336329 (PLoS ONE, 2015).
About 2,200 (0.71%) of roughly 310,000 compounds showed an effect of 50% or more. The effect is printed as a negative number. This is one part of a sample in which strong results are shown more often than they occur.

molecular target: human ether-à-go-go-related gene (hERG) potassium channel (human, UniProt Q12809); test: primary screen, population patch clamp on CHO cells stably expressing hERG; higher = less effect of the substance
Sequence (Q12809 whole entry, looked up): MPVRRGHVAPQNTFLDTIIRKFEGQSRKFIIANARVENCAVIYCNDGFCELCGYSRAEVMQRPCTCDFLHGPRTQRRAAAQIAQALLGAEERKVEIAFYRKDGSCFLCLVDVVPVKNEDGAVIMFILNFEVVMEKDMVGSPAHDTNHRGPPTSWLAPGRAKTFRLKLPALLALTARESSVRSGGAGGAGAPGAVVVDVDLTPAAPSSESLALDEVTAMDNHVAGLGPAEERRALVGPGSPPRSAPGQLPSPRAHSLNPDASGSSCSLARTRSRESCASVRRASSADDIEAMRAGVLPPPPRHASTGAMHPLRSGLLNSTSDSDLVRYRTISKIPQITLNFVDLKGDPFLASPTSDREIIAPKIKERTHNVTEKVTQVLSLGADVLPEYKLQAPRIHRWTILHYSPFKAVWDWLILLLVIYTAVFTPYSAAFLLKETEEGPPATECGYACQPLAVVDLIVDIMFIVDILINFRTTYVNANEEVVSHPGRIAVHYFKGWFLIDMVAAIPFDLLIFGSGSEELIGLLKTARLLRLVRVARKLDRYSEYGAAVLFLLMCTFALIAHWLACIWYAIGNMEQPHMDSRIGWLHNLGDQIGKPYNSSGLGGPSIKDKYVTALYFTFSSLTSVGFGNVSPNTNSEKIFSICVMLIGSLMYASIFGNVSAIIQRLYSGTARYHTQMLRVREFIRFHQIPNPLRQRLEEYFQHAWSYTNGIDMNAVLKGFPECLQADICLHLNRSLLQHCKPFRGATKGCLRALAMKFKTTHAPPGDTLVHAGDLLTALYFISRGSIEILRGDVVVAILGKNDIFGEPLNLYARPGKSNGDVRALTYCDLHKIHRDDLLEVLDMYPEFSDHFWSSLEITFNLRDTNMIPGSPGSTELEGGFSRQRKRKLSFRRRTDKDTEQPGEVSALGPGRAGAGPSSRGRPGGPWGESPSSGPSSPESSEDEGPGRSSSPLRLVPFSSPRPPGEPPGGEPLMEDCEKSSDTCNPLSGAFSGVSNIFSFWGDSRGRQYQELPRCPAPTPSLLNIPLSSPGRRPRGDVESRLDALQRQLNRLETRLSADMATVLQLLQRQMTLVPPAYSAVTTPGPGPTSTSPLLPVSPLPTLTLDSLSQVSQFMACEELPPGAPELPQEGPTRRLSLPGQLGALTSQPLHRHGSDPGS

In order of rising “hERG current change (%, negative = inhibition) at 1uM” value:
1. N=c1c(C(=O)NCc2ccco2)cc2c(=O)n3ccccc3nc2n1CC1CCCO1 (centres unmarked)  -84.3%
2. N=c1c(C(=O)NCC2CCCO2)cc2c(=O)n3ccccc3nc2n1Cc1ccc(F)cc1 (centres unmarked)  -82.7%
3. N=c1c(C(=O)NCC2CCCO2)cc2c(=O)n3ccccc3nc2n1Cc1ccc(Cl)cc1 (centres unmarked)  -81.9%
4. COc1ccc(CN2CCC(C(=O)c3ccc(F)cc3)CC2)cc1  -81%
5. COc1ccc(CN2CCC(C(=O)c3ccc(Cl)cc3)CC2)cc1  -80.9%
6. N=c1c(C(=O)NCC2CCCO2)cc2c(=O)n3ccccc3nc2n1Cc1ccccc1 (centres unmarked)  -72.3%
7. COc1ccc(CN2CCC(C(=O)c3cccc(Cl)c3)CC2)cc1  -66.8%
8. N=c1c(C(=O)NCC2CCCO2)cc2c(=O)n3ccccc3nc2n1Cc1ccccc1Cl (centres unmarked)  -46.8%
9. N=c1c(C(=O)NCC2CCCO2)cc2c(=O)n3ccccc3nc2n1Cc1cccnc1 (centres unmarked)  -34.7%
10. COc1ccc(CNC(=O)CN2CCC(C(=O)c3ccc(OC)cc3)CC2)cc1  -15.3%
11. COc1ccc(CN2CCCC(C(=O)c3cccc(Cl)c3)C2)cc1 (centres unmarked)  -7.39%
12. COc1ccc(C(=O)C2CCN(C(=S)Nc3ccc(F)cc3)CC2)cc1  -6.05%
13. COc1ccc(CNC(=O)C2CCN(C(=O)c3cccc(Cl)c3)CC2)cc1  -3.93%
14. CCc1ccc(NC(=O)CN2CCC(C(=O)c3ccc(OC)cc3)CC2)cc1  -3.64%
15. O=C(c1ccc(F)cc1)C1CCN(Cc2ccc(F)cc2)CC1  2.51%
16. C=CCn1c(O)c(C(C)=NCCN2CCN(C(=S)NC)CC2)c(=O)[nH]c1=O  4.36%
17. O=C(NCc1ccco1)c1ccc2c(=O)n(CC3CCCO3)c(=S)[nH]c2c1 (centres unmarked)  4.98%
18. COC(=O)Cc1ccc(NC(=S)N2CCN(C(=O)C3CCCO3)CC2)cc1 (centres unmarked)  5.7%
19. CC1=[N+]([O-])C2(N)CCc3nonc3C2(O)C1 (centres unmarked)  6.29%
20. N=c1c(S(=O)(=O)c2ccc(Cl)cc2)cc2c(=O)n3ccccc3nc2n1CC1CCCO1 (centres unmarked)  6.52%
21. COc1ccccc1CNC(=O)C(NS(=O)(=O)c1ccc2c(c1)OCCO2)C(C)C (centres unmarked)  6.69%
22. CCCOc1ccc(C2c3c(oc4cc(C)c(C)cc4c3=O)C(=O)N2CCCN2CCOCC2)cc1 (centres unmarked)  7.1%
23. O=C(c1cc2c([nH]c1=O)CCCC2)N1CCc2c([nH]c3ccccc23)C1c1ccccc1F (centres unmarked)  7.44%
24. Cc1ccccc1Nc1nc(N)nc(CSc2nc3ccccc3c(=O)n2C)n1  9.44%
25. COc1cc2c(cc1OC)[C@H](Cc1ccc(O)cc1)NCC2  10.8%
26. COC(=O)[C@H](CCSC)NC(=O)Nc1cc(C)ccc1C  11.7%
27. Cc1cc(N(C)C)c(C#N)c(=O)[nH]1  12.4%
28. CC(C)(C)C(=O)Nc1ccc2oc(-c3cc(F)c(F)cc3Cl)nc2c1  15.8%
29. COc1cc(C2NC(=O)C(C#N)=C(Nc3cccc(C)c3)S2)ccc1O (centres unmarked)  18.5%
